Molecular target: Glucose transporter (Leishmania mexicana) (UniProt O61059)
Test: ST_JUDE_LEISH: Cytotoxicity at 2uM final concentration against transgenic Leishmania Mexicana promastigotes LmGT2 that are glucose transport deficient and complemented with the L. Mexicana glucose transporter 2. Activity is measured by DNA content using SYBR green in vitro
Format: functional

Structure (SMILES) | inhibition
CN(c1ccc(NC(=O)c2ccc(F)cc2)cc1)C1CCN(Cc2cccc(F)c2)C1 (stereo not given) | 3.04%
CCC(C)NS(=O)(=O)c1ccc2nc(Nc3ccc(C)cc3)n(C3CCCCC3)c2c1 (stereo not given) | 3.35%
O=C(NC(=S)Nc1cc(C(F)(F)F)cc(C(F)(F)F)c1)c1ccc(Cl)cc1 | -0.06%
CCOc1ccc2c(=NN=Cc3cccc(F)c3)cc(C)[nH]c2c1 | 2.7%
CCn1c(-c2cc(C)on2)nc2cnc(Oc3ccc(C(=O)N4CC(=O)N(C)C4C(C)(C)C)cc3)cc21 (stereo not given) | 5.58%
Cc1ccoc1C(=O)Nc1cccc(-c2cccc(-c3nc4cc(C(F)(F)F)ccc4[nH]3)c2)c1 | -0.44%
CN1CCC(Oc2cc(CN3CC[C@H](NC(=O)c4ccc(Cl)c(Cl)c4)C3)ccc2I)C1 (stereo not given in full) | 2.33%
COc1cccc2cc(C(=O)N[C@@H](CC(C)C)C(=O)N[C@H](C=NN(C)C(=O)OC(C)(C)C)Cc3ccccc3)oc12 | 5.03%
COc1cc2nc(N3CCC(CNC(=O)c4ccc(-c5ccc(C(=O)N(C)C)cc5O)cc4)CC3)nc(N)c2cc1OC | -1.24%
Cc1cccc2nc(-c3ccc(-c4ccc(CN5CCCCC5CO)cc4)cc3)[nH]c12 (stereo not given) | 19.5%
O=C(NCCCN1CCN(c2cccc(Cl)c2)CC1)c1ccc(-c2nc3cc(Cl)c(Cl)cc3[nH]2)c(F)c1 | 1.68%
CC(=O)Nc1ccc(C(=O)N2CCN(c3ccnc4cc(Cl)ccc34)CC2)cc1 | -0.23%
O=C(Nc1cccc(-c2ccc(-c3nc4cc(F)ccc4[nH]3)cc2)c1)Nc1ccc(F)c(F)c1F | -1.44%
CC1CCN(CC[C@H]2CCCN2S(=O)(=O)c2cccc(NC(=O)c3ccc(-c4ccc(Cl)cc4)o3)c2)CC1 | -0.14%
COc1ccc(OCC(=O)Nc2nc(-c3ccc(OC)cc3)c(C)s2)cc1 | -1.09%
CCN(CC)CCNc1ccc(Nc2ccnc3cc4ccccc4cc23)cc1 | 3.92%
CCN(CC)CCCCNc1cc(-c2[nH]c(-c3c(Cl)cccc3Cl)nc2-c2ccc3cc(OC)ccc3c2)ccn1 | -0.83%
Cc1ccc(C(=O)Nc2cc(S(=O)(=O)N3CCCC3)ccc2OCC(F)(F)F)cc1 | 4.69%
Fc1ccc2[nH]c(-c3cccc(-c4ccc(CN5CCCCC5)cc4)c3)nc2c1 | 2.43%
CN1CCC(NCc2cccc(-c3nn(C)c4nc(NC5CCCC5)ncc34)c2)CC1 | 3.81%

Structure (SMILES) | inhibition
Cc1c(Cl)cccc1S(=O)(=O)Nc1cccc(CCN2CCC(N3CCCCC3)CC2)c1 | 2.25%
N#Cc1ccc2c(c1)CCN(CCC1CCC(NC(=O)/C=C/c3cccc4ccccc34)CC1)CC2 (stereo not given) | 2.63%
CN1CCC(N2CCN(Cc3cccc(-c4cccc(-c5nc6ccccc6[nH]5)c4)c3)CC2)CC1 | -3.95%
CCn1cnc2c(N3CCCC3=O)cc(C(=O)N[C@@H](Cc3ccccc3)[C@H](O)CNC3CCCCC3)cc21 | 2.63%
CC(C)(C)c1ccc(OC(=O)c2ccc(NC(=O)N[C@@H](Cc3ccc(O)cc3)C(=O)NC3CCN(Cc4ccc(O)cc4)C3)cc2)cc1 (stereo not given in full) | 9.56%
CC(C)(C)c1ccc(O)c(CNC2CCCCC2)c1 | 3.1%
O=C(/C=C/c1ccc(Cl)c(Cl)c1)N1CCC(NCc2c[nH]c3ccccc23)CC1 | 1.05%
CCCCOc1ccc(/C=C/c2ccc(-c3c(C)[nH]c(C)c(Cl)c3=O)s2)cc1 | -1.25%
Cc1ccc(Cl)cc1NC(=O)c1c(-c2ccccc2Cl)noc1C | -0.61%
COc1ccc(C(=O)CCC(=O)N(Cc2ccc(-c3ccc(CNCCc4ccc(S(C)(=O)=O)cc4)cn3)cc2)C2CC3CCC2C3)cc1F (stereo not given) | 8.16%
Cc1ccc(Cn2ncc(N3CCC(N)CC3)c(Cl)c2=O)cc1NC(=O)Nc1ccc(-c2ccccc2)cc1 | 11.9%
Cn1c(Nc2cc(C(C)(C)C)on2)nc2cc(Nc3ccnc(Nc4ccc(CS(C)(=O)=O)cc4)n3)ccc21 | 2.34%
O=C(NC1CCN(c2ccnc3ccccc23)C1)c1cccc(C(F)(F)F)c1 (stereo not given) | 1.91%
N#Cc1ccc(-c2cnc3ccc(NCCc4cccnc4)nn23)cc1 | 0.25%
COc1cccc(C(=O)Nc2ccc(Nc3nc(C)cc(N4CCCCC4)n3)cc2)c1OC | 0.19%
CC(=O)c1c[nH]c(C(=O)Nc2ccc(-c3cn4ccccc4n3)cc2)c1 | 10.2%
CSc1ccc(CN2CCC(NC(=O)c3ccc(-c4ccc(N(C)C)cc4)s3)CC2)cc1 | 2.99%
COc1ccc(OCCCN2CCN(CC(c3ccc(F)cc3)N3CCN(C(C)C)CC3)CC2)c2ccccc12 (stereo not given) | 5.07%
NC(=O)c1ccsc1NC(=O)CNC(c1ccccc1)c1ccccc1 | 1.15%
Cc1nc(C)c(-c2ccc(C(=O)c3ccc(Cl)cc3)cc2)c(O)c1Br | 0.57%
